Eight compounds from ChEMBL document CHEMBL2218924, “A broad activity screen in support of a chemogenomic map for kinase signalling research and drug discovery” (Biochem J, 2013) can be followed below.

The structures appear in SMILES notation.

One may read the residual activity as the signal under treatment as a percentage of the control signal.

Test [1] deals with T1, Rhodopsin kinase GRK7 (Homo sapiens) (UniProt Q8WTQ7).
T1 sequence (whole entry): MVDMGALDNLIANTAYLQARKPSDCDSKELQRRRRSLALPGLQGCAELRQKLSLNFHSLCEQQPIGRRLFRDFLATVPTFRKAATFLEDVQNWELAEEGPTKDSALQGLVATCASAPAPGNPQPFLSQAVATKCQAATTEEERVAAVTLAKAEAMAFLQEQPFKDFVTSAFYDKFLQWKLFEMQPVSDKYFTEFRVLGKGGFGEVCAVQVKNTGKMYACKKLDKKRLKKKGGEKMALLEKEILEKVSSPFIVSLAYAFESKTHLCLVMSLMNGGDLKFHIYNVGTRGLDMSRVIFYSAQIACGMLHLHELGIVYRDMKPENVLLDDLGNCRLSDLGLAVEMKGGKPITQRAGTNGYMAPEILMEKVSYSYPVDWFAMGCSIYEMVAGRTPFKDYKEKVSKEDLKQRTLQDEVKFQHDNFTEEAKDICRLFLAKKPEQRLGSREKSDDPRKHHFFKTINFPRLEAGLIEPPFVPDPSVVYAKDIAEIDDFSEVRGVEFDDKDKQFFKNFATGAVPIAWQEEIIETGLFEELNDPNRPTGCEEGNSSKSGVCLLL
The conditions noted are these: at 10 µM.

The target of test [2] is Glycogen synthase kinase-3 alpha (Homo sapiens) (UniProt P49840). The conditions noted are these: at 1 µM.
Test [3] has the same target. Particulars: at 10 µM.
The target of test [4] is Glycogen synthase kinase-3 beta (Homo sapiens) (UniProt P49841). Particulars: at 1 µM.
The target is the same in test [5]. The conditions noted are these: at 10 µM.
Test [6] addresses Homeodomain-interacting protein kinase 1 (Homo sapiens) (UniProt Q86Z02). Particulars: at 1 µM.
Test [7] has the same target. The conditions noted are these: at 10 µM.
The target in test [8] is Homeodomain-interacting protein kinase 2 (Homo sapiens) (UniProt Q9H2X6). The conditions noted are these: at 1 µM.
For test [9] the target is unchanged. Particulars: at 10 µM.
The target of test [10] is Homeodomain-interacting protein kinase 3 (Homo sapiens) (UniProt Q9H422). Particulars: at 1 µM.
Test [11] has the same target. The conditions noted are these: at 10 µM.
The target of test [12] is Tyrosine-protein kinase HCK (Homo sapiens) (UniProt P08631). The conditions noted are these: at 1 µM.
For test [13] the target is unchanged. The conditions noted are these: at 10 µM.
For test [14] the target is unchanged. Particulars: at 1 µM. This is another data set of the same source.
Test [15] has the same target. Particulars: at 10 µM. The source holds these as a separate data set.
Test [16] has as its target Insulin-like growth factor 1 receptor (Homo sapiens) (UniProt P08069). The conditions noted are these: at 1 µM.
For test [17] the target is unchanged. The conditions noted are these: at 10 µM.
For test [18], the target named is T2, Protein kinase C zeta type (Homo sapiens) (UniProt Q05513).
T2 sequence (whole entry): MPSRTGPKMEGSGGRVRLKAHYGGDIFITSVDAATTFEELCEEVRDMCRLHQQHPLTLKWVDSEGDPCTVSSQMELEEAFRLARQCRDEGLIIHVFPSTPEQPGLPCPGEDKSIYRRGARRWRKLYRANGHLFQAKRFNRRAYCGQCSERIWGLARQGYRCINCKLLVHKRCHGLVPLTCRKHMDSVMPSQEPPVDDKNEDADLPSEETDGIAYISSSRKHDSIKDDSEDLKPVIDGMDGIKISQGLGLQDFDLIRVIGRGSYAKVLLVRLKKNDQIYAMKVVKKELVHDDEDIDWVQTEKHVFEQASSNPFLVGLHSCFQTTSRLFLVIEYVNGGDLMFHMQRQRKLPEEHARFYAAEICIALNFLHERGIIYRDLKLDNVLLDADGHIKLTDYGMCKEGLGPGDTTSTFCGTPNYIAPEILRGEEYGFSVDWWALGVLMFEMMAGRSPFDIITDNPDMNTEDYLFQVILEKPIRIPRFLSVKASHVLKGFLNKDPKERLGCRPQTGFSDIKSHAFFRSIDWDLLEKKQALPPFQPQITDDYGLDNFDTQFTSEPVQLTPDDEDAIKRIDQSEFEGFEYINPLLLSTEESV
Particulars: at 10 µM.

The target in test [19] is T3, Serine/threonine-protein kinase haspin (Homo sapiens) (UniProt Q8TF76).
T3 sequence (whole entry): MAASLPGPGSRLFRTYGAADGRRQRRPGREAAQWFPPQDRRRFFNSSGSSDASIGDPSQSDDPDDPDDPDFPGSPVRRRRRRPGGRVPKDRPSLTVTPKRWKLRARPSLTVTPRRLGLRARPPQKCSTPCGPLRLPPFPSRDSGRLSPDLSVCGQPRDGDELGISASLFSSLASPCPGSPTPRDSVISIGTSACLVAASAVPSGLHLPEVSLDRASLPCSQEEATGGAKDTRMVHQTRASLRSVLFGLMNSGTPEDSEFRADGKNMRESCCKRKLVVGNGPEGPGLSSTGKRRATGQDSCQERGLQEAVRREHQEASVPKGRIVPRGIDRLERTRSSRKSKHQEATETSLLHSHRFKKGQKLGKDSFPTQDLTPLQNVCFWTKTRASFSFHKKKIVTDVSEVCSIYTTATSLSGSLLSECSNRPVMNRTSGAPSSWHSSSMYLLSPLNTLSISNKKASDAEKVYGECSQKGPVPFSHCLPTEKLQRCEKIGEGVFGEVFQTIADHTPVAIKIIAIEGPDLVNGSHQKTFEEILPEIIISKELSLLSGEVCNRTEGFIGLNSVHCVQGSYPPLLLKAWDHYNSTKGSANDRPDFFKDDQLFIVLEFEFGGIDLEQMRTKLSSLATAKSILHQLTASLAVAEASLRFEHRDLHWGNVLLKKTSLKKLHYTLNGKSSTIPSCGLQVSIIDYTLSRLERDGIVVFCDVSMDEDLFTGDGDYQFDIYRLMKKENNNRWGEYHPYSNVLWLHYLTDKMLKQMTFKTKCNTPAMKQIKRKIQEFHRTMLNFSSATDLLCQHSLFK
Particulars: at 1 µM.

In test [20] the target is T3, Serine/threonine-protein kinase haspin (Homo sapiens). Particulars: at 10 µM.

Sequence of Glycogen synthase kinase-3 beta (Homo sapiens) (P49841 whole entry, looked up): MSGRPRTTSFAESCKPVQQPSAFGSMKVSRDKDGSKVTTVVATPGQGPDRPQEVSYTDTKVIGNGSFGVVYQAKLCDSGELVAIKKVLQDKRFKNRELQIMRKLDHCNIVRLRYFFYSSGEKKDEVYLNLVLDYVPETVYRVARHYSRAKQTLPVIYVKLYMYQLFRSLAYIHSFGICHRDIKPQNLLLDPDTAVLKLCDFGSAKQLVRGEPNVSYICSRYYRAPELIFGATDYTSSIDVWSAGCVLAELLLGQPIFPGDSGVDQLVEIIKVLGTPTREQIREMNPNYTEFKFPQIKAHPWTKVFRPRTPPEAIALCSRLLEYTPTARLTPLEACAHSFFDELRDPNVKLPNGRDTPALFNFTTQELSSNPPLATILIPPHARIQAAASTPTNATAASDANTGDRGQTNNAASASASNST
Sequence of Tyrosine-protein kinase HCK (Homo sapiens) (P08631 2-526 limits assumed): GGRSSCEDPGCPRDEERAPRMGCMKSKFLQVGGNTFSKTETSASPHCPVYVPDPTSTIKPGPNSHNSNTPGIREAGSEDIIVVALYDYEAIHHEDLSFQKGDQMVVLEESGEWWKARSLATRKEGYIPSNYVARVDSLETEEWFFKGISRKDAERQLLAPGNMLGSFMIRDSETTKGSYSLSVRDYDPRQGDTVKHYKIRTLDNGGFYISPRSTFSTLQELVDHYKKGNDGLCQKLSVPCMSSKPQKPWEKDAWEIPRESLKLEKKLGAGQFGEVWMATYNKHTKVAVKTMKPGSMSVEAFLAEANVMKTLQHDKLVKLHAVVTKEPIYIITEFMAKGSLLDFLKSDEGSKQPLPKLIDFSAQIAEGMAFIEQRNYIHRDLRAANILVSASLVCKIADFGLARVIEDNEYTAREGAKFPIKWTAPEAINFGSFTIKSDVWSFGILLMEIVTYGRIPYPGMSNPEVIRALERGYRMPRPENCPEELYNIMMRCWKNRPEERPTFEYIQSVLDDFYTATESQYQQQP
Sequence of Glycogen synthase kinase-3 alpha (Homo sapiens) (P49840 2-483 limits assumed): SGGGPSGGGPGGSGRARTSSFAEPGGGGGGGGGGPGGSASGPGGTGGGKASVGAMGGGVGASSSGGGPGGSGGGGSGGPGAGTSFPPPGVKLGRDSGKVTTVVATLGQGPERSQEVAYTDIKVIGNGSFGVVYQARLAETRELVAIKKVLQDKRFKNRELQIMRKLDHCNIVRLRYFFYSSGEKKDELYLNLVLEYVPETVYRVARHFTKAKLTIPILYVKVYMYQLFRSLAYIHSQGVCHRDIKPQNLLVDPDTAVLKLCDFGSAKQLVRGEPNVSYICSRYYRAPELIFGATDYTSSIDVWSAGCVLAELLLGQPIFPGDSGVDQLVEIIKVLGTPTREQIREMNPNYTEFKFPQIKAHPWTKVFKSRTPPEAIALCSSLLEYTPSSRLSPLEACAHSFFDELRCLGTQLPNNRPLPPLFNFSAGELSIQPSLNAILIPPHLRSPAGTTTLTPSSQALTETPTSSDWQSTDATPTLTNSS
Sequence of Insulin-like growth factor 1 receptor (Homo sapiens) (P08069 31-736 limits assumed): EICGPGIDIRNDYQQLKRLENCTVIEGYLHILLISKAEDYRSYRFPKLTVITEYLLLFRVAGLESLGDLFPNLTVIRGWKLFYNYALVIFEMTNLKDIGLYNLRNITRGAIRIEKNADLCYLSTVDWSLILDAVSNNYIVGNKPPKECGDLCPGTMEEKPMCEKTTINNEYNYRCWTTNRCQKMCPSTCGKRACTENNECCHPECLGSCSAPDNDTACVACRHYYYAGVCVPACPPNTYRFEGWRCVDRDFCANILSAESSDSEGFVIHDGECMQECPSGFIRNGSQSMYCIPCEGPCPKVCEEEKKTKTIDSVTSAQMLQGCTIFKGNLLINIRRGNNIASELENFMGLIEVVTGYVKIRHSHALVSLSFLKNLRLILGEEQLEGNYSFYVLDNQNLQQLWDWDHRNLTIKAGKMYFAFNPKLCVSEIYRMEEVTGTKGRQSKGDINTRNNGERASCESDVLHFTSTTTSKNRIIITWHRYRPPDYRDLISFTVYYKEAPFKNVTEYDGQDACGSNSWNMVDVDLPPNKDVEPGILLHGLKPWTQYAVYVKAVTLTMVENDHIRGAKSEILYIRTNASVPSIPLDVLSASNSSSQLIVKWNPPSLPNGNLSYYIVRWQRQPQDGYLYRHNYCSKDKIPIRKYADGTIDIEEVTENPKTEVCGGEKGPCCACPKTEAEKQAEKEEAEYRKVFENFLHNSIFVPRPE
Sequence of Insulin-like growth factor 1 receptor (Homo sapiens) (P08069 741-1367 limits assumed): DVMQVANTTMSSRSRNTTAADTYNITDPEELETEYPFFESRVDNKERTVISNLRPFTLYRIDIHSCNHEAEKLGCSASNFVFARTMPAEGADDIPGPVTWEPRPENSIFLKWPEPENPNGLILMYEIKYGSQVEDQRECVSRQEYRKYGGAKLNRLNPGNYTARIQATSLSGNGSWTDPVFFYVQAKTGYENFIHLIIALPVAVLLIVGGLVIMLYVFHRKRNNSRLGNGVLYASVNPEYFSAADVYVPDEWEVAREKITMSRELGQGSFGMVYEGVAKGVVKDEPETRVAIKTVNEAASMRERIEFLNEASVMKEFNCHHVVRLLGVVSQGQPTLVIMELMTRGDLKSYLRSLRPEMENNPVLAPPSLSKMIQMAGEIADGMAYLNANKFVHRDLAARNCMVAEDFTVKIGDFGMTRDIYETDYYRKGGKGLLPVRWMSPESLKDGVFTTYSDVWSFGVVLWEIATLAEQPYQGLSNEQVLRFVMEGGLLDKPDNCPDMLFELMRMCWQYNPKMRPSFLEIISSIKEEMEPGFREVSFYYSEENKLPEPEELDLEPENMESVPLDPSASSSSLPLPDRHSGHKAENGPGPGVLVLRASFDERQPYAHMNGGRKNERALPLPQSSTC
Sequence of Homeodomain-interacting protein kinase 2 (Homo sapiens) (Q9H2X6 whole entry, looked up): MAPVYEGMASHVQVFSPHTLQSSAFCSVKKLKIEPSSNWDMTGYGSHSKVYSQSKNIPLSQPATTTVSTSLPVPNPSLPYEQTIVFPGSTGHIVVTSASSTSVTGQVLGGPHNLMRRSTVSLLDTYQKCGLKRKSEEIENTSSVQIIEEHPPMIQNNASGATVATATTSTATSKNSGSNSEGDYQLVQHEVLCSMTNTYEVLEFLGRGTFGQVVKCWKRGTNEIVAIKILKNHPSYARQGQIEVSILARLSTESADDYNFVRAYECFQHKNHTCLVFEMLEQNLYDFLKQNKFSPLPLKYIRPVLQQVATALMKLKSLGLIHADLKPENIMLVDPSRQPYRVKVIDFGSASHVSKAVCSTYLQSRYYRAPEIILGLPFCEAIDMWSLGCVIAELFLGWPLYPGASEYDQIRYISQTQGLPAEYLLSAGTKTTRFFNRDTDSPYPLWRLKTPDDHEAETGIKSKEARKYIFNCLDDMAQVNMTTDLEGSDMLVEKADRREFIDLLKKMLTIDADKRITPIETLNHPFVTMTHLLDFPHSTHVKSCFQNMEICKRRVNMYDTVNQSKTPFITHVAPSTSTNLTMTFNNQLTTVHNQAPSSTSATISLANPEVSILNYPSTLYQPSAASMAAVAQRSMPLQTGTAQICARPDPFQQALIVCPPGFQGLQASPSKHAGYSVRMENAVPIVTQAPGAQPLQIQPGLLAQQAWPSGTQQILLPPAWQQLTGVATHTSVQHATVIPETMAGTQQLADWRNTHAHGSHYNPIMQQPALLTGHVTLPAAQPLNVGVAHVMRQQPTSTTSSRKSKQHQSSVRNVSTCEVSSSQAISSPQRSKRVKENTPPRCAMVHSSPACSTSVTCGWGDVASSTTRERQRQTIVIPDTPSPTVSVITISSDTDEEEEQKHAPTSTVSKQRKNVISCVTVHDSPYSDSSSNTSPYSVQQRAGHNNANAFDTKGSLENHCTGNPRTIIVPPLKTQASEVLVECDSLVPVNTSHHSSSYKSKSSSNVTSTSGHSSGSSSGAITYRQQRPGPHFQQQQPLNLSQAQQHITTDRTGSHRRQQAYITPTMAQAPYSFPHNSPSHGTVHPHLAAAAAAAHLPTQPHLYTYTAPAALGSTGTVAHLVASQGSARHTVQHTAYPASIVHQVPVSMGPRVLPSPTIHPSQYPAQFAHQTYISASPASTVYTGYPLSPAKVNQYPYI

In the case of `COc1cc2ncnc(Nc3ccc(Oc4ccccc4)cc3)c2cc1OC`, the residual activity in [1] came out at 92%; in test [2], 91%; in test [3] it was 178%; in [4], 84%; in test [5], 97%; in test [6] it was 102%. Further, the residual activity was 106% in [7]; 99% in [8]; 99% in test [9]; 94% in test [10]; 105% in test [11]; 4% in test [12]. In addition, the residual activity in test [13] came to 5%; in test [14] it was 20%; in [15], 3%; in test [16] it was 117%; in test [17], 112%; in test [18], 104%.

For `COc1ccc(OC)c2c(=S)c3ccccc3[nH]c12`, the residual activity was 83% in test [1]; 100% in test [2]; 85% in test [3]; 118% in test [4]; 94% in test [5]; 105% in test [6]. For the same compound, the residual activity in test [7] was 67%; in [8], 98%; in [9], 53%; in test [10], 99%; in test [11], 73%; in test [19] it was 114%. Also, the residual activity in [20] is 56%; in test [12] it was 85%; in test [13], 70%; in test [14] it was 101%; in test [15] it was 95%; in test [16], 103%. Besides, the residual activity was determined as 136% in [17] and 86% in test [18].

In the case of `O=Nc1c(-c2c(O)[nH]c3ccccc23)[nH]c2ccccc12`, the residual activity in test [1] was 18%; in [2] it was 5%; in test [3], 1%; in test [4] it was 10%; in test [5], 1%; in test [6], 90%. Further, the residual activity was 73% in test [7]; 48% in test [8]; 8% in test [9]; 88% in test [10]; 19% in test [11]; 26% in test [19]. Moreover, the residual activity in [20] came to 19%; in test [12] it was 15%; in test [13] it was 5%; in test [14] it was 8%; in [15], 1%; in test [16] it was 37%. Further, the figures for the residual activity in test [17] and in test [18] were 26% and 98%, respectively.

In the case of `COc1cccc(-c2cc(=O)c3ccccc3o2)c1N`, the residual activity in test [1] turned out to be 97%; in test [3], 77%; in test [4] it was 106%; in [5], 103%; in [6] it was 112%; in test [7], 92%. Besides, the residual activity turned out to be 109% in [8]; 95% in test [9]; 99% in [10]; 98% in test [11]; 118% in test [19]; 81% in [20]. Also, the residual activity stood at 88% in test [12]; 87% in test [13]; 106% in test [14]; 105% in [15]; 91% in test [16]; 127% in test [17]. Moreover, the residual activity in test [18] was 105%.

On to `COc1cc2ncc(-c3ccccc3)nc2cc1OC`, for which the residual activity in test [4] worked out at 93%; in test [5] it was 138%; in test [8], 96%; in test [9], 97%; in test [10], 100%; in test [11], 100%. Besides, the residual activity stood at 76% in test [19]; 64% in test [20]; 69% in [12]; 56% in [13]; 133% in test [16].

For the compound `Cc1cccc(-c2[nH]c(C(C)(C)C)nc2-c2ccc3c(c2)OCO3)n1`, the residual activity was found to be 97% in test [1]; 104% in test [4]; 93% in [5]; 93% in test [6]; 102% in [7]; 97% in test [8]. Further, the residual activity in test [9] was found to be 96%; in test [19], 92%; in [20], 75%; in test [12], 94%; in test [13], 79%; in test [14], 102%. The residual activity in test [15] was determined as 99%.

Regarding `Cc1cc(Nc2nc(-c3ccccc3)nc3ccccc23)n[nH]1`, the residual activity was found to be 14% in test [1]; 9% in test [2]; 3% in [3]; 20% in test [4]; 10% in test [5]; 95% in test [6]. Also, the residual activity is 35% in test [7]; 64% in test [8]; 13% in test [9]; 103% in [19]; 67% in [20]; 23% in [12]. For the same compound, the residual activity in [13] was 4%; in test [14], 27%; in test [15], 5%; in test [16], 17%; in test [17] it was 1%; in test [18], 102%.

As for `CCN(CC)CCCCN1c2ccccc2Oc2ccc(Cl)cc21`, the residual activity in [1] amounted to 95%; in test [2], 133%; in [3] it was 124%; in [4], 103%; in test [5], 129%; in test [6], 103%. Moreover, the residual activity was determined as 113% in test [7]; 108% in test [8]; 96% in test [9]; 97% in test [10]; 99% in [11]; 81% in [19]. Besides, the residual activity in test [20] is 36%; in test [12], 101%; in [13] it was 103%; in [14], 109%; in test [15], 112%; in test [16], 136%. Moreover, the residual activity in test [17] was found to be 90%; in test [18] it was 112%.
